For experiment [1], the target named is Alpha-galactosidase (Coffea arabica) (UniProt Q42656). The experiment in a line: Counterscreen for Glucocerebrosidase Inhibitors: qHTS Assay for Coffee Bean alpha-Galactosidase at pH 5.9 (AID 998).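 Further: plate controls were uninhibited enzyme for no effect and no-enzyme basal signal for full effect.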 In outline:
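Fluorogenic 4-MU substrate hydrolysis, 80 uM substrate and 2 nM coffee bean alpha-galactosidase, pH 5.9 citrate buffer, 20 min at room temperature, then NaOH/glycine stop. Titration 0.7 nM–77 uM, normalized to no-enzyme and enzyme controls, AC50 via Hill equation.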
On the technique in general: Counterscreens check selectivity or assay interference.

Experiment [2] concerns the target Calcium and integrin-binding protein 1 (Homo sapiens) (UniProt Q99828). The experiment in a line: Confirmatory qHTS for Identification of Calcium Integrin Binding Protein 1 (CIB1) Competitor (AID 1508617). Further: potency means the concentration at half of the fitted maximal effect; nearly all actives have a fitted effect of over 65% in size. The settings on record: CIB1 binding competition assay, biochemical qHTS. In outline:
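FP competition: CIB1-GST (1 uM final) in 5 mM HEPES pH 7.4, 125 mM NaCl, 5 mM CaCl2, 0.01% Tween20 preincubated 15 min RT with compounds (up to 114 uM), then FITC-alphaIIb peptide (100 nM), 15 min RT; Ex 480/Em 540.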
On the technique in general: qHTS replaces the single test concentration by a dilution series.

Experiment [3] is described as follows: Confirmation and Secondary Assay for Modulators of Hemoglobin Beta Chain Splicing at IVS2 654 locus (AID 910).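 Further: HeLa cells stably carrying EGFP split by mutant beta-globin IVS2-654 intron; per-well total GFP intensity by laser scanning cytometry after 2-day treatment; % of control where 0% means no effect.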 In outline: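 Readout: per-well total peak green fluorescence (488 nm ex, 500–520 nm em) from objects 5–250 µm, reflecting correct splicing of an EGFP-654 reporter. Compounds were applied for 2 days at 37 °C to overnight-plated HeLa EGFP-654 cells; controls were DMSO and 500 nM IVS2-654 PNA.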

Experiment [4] can be described thus: Confirmation and Secondary Assay for Modulators of Hemoglobin Beta Chain Splicing at IVS2 705 locus (AID 930).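 Further: HeLa cells stably expressing the EGFP-705 splicing reporter; GFP fluorescence per well restored by corrected splicing of the IVS2-705 intron in EGFP; series mostly up to about 46 µM; % of control where 0% means no effect.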 In outline: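 Secondary splice-site specificity test uses HeLa expressing CMV-driven EGFP interrupted by IVS2-705; cells were treated 2 days at 37C with 500 nM antisense PNA as positive control.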
Experiment [5] has as its target N-terminal Xaa-Pro-Lys N-methyltransferase 1 (Homo sapiens) (UniProt Q9BV86). The experiment in a line: Confirmatory qHTS for Inhibitors of N-terminal methyltransferase 1 (NTMT1): MTaseGlo Assay (AID 1645874). Further: potency means the concentration at half of the fitted maximal effect; nearly all actives have a fitted effect of over 65% in size. To be noted: NTMT1 enzyme, MTase-Glo SAH luminescence. In a few lines: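 Inhibition was derived from luminescence after SAH-to-ATP conversion, scaled between no-enzyme and DMSO wells, then fitted by 4-parameter Hill. Conditions: 125 nM NTMT1, 100 uM SAM, 1 uM SPKRIA, 30 min RT.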

For experiment [6], the target named is Luciferin 4-monooxygenase (Photinus pyralis) (UniProt P08659). In words: Biochemical firefly luciferase enzyme assay for NPC (AID 624030).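 Further: purified P. pyralis luciferase at 10 nM with luciferin and ATP substrate; series mostly up to about 59 µM; 0% = DMSO and -100% = full luciferase inhibition by PTC124 control; nearly all actives have a fitted effect of over 70% in size.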 In a few lines: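 Direct inhibition of firefly luciferase enzyme (10 nM final, 50 mM Tris Acetate) assessed by luminescence within 5 minutes. Percent activity scaled between DMSO and PTC124 positive control, with concentration-effect curves classified by fit quality and response.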
Luciferin 4-monooxygenase (Photinus pyralis), sequence (P08659 whole entry, looked up): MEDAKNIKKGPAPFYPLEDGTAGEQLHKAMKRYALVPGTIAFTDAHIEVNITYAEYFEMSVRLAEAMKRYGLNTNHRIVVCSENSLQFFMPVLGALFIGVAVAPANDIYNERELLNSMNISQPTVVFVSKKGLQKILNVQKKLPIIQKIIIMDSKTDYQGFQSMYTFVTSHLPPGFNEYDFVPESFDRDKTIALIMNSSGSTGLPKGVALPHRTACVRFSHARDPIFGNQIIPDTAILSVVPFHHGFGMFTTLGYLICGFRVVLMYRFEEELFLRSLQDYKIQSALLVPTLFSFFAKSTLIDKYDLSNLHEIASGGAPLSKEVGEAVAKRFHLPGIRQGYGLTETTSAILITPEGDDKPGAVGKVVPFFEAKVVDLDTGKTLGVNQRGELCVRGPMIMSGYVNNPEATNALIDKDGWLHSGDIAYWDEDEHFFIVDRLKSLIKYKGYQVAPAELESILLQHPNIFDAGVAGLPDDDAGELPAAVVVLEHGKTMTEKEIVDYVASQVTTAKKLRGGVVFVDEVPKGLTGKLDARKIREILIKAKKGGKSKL

Experiment [7] in a line: Confirmatory screen GU Rhodamine qHTS for Zika virus inhibitors qHTS (AID 1347157). Further: potency means the concentration at half of the fitted maximal effect; nearly all actives have a fitted effect of over 70% in size. In outline:
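In dose–response format, inhibition of unlinked protease (25 nM) was measured with 1.5 microM bis-peptide Rhodamine110 substrate. Aprotinin served as the intraplate control.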

Experiment [8] is described as follows: Confirmatory screen NINDS Rhodamine qHTS for Zika virus inhibitors (AID 1347161). Further: potency means the concentration at half of the fitted maximal effect; nearly all actives have a fitted effect of over 60% in size. In outline: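 Each compound, titrated, sat 15 min with 25 nM linked protease before 1.5 microM Rhodamine110 substrate went in. Fluorescence gain over the next 15 min, in pH 8.0 Tris with Tween 20, gave Hill-fitted curves.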
A short description of experiment [9]: Confirmatory qHTS for small molecule stabilizers of the endoplasmic reticulum resident proteome: Secreted ER Calcium Modulated Protein (SERCaMP) assay (AID 1508628).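 Further: SH-SY5Y cells given compound 16 h then thapsigargin 100 nM for 4 h; series mostly up to about 76 µM; on the % scale 0 is the no-effect control and ±100 the full control effect; nearly all actives have a fitted effect of over 40% in size.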 In a few lines: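 GLuc-SERCaMP-expressing SH-SY5Y cells, pretreated 16 h with compound, are challenged with thapsigargin to empty ER calcium stores; after 4 h, coelenterazine is added directly to the medium and luminescence is imaged.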

Experiment [10] can be described thus: Cell Viability qHTS for small molecule stabilizers of the endoplasmic reticulum resident proteome (AID 1508629).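 Further: human SH-SY5Y neuroblastoma cells carrying the GLuc-SERCaMP reporter; compound exposure about 46 h in total before the viability read; on the % scale 0 is the no-effect control and ±100 the full control effect.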 The settings on record: cell viability counter-screen, 100 nM thapsigargin for final 4 h.
Experiment [11] in a line: Confirmatory qHTS to identify inhibitors of SARS-CoV-2 cell entry (AID 1645844; calls by dose curve; further: potency means the concentration at half of the fitted maximal effect; nearly all actives have a fitted effect of over 45% in size). In outline:
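Luminescence entry read-out after 48 h: spike-pseudotyped MLV particles (Wuhan-Hu-1, 19-aa C-terminal truncation) added to compound-pretreated (1 h) HEK293-ACE2 cells; Data were normalised to bald PP and spike PP wells.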

Experiment [12] is described as follows: qHTS Assay for Identification of Small Molecule Agonists for Hypoxia Response Element Signaling Pathway (AID 914; active means well fitted activation curve with a large enough effect in the signal ratio, with a control signal flat, not every such curve was filed as active; the % refers to the signal ratio; further: % of control where 0% means no effect). To be noted: ME-180 (cervical carcinoma) HRE-bla reporter, beta-lactamase ratio, CoCl2, 17 h; activation: stronger effect = higher value. In outline: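 qHTS titration; ME-180 HRE-bla cells; EC50 CoCl2 co-treatment, 17 h at 37 degrees Celsius; CCF4 dye, ex 405nm, em 460nm and 530nm; %Activity from ratio; AC50.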

Experiment [13] deals with Nuclear receptor subfamily 1 group I member 3 (Homo sapiens) (UniProt Q14994). In words: Primary qHTS for antagonist of constitutive androstane receptor (CAR) against the NCATS DSHEA and TCM libraries (AID 1794836). Further: potency means the concentration at half of the fitted maximal effect. In outline:
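Antagonist mode: CAR reporter luminescence (ONE-Glo) in HepG2-CYP2B6-hCAR cells stimulated with 48 uM CITCO (final) over 24 h at 37 C, compounds titrated; viability read first by CellTiter-Fluor fluorescence.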

Experiment [14] in a line: Viability counterscreen for agonist of constitutive androstane receptor (CAR) against the NCATS DSHEA and TCM libraries (AID 1794838). Further: 0% is about no effect. In a few lines: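 Cell viability, from CellTiter-Fluor fluorescence (405/540 nm), was scored after a 24 h, 37C exposure of HepG2 cells carrying CYP2B6 reporter and hCAR to test substances in presence of 0.75 uM PK11195.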
Experiment [15] has as its target Nuclear receptor subfamily 1 group I member 3 (Homo sapiens) (UniProt Q14994). The experiment in a line: Primary qHTS for agonist of constitutive androstane receptor (CAR) against the NCATS DSHEA and TCM libraries (AID 1794839).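 Further: HepG2 cells expressing human CAR with a CYP2B6 reporter plus PK11195 antagonist; 0% is about no effect.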 In outline: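 Agonist mode in presence of hCAR antagonist PK11195 (0.75 µM final): test substances, 24 h, 37 °C, on HepG2-CYP2B6-hCAR cells. Same-well readouts: fluorescence viability, then ONE-Glo luminescence; CITCO as reference agonist.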

Experiment [16] is described as follows: HepG2 viability counterscreen (readout 2: ATP content) against the NCATS DSHEA and TCM libraries (AID 1794840).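 Further: HepG2 cells exposed to substances for about 24 h; 0% is about no effect.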 In a few lines: (§1)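 Readout 1: cellular protease activity, GF-AFC substrate (25 uM final, 30 min, fluorescence 380/510 nm). Readout 2: ATP content by CellTiter-Glo luminescence after 30 min at RT. Both follow ~24 h exposure of HepG2 cells (1,000/well) to substances.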

The nature of experiment [17]: HepG2 viability counterscreen (readout 1: protease activity) against the NCATS DSHEA and TCM libraries (AID 1794841).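 Further: cells exposed to compounds for about 24 h before the protease read; 0% is about no effect.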 In a few lines: as §1
For experiment [18], the target named is Cytochrome P450 3A4 (Homo sapiens) (UniProt P08684). The experiment in a line: qHTS for inhibitors of CYP3A4 against the NCATS DSHEA and TCM libraries (AID 1919971).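 Further: on the % scale 0 is the no-effect control and ±100 the full control effect; inhibition lowers luminescence from luciferin made by CYP3A4.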 In a few lines: (§2)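 Substances were tested against enzyme with a pro-luciferin substrate; minus-enzyme wells served as background. After NADPH-initiated oxidation (30-45 min, RT), light was generated with P450-Glo reagent.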
Cytochrome P450 3A4 (Homo sapiens), sequence (P08684 whole entry, looked up): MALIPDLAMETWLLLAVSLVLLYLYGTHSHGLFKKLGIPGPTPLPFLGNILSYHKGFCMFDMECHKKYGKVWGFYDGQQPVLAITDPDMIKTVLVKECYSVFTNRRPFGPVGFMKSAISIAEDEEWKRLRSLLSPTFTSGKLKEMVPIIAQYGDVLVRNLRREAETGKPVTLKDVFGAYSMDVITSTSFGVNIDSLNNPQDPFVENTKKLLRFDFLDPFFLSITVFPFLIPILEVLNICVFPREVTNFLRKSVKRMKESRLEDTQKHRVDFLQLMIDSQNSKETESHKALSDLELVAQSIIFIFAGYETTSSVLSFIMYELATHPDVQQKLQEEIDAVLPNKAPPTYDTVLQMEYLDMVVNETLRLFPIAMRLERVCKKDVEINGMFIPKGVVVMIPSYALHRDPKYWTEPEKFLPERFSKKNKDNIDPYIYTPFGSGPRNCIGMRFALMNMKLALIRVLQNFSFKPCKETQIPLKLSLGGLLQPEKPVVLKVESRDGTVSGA

The target of experiment [19] is Cytochrome P450 2D6 (Homo sapiens) (UniProt P10635). In words: qHTS for inhibitors of CYP2D6 against the NCATS DSHEA and TCM libraries (AID 1919972). Further: on the % scale 0 is the no-effect control and ±100 the full control effect. In a few lines:
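qHTS, concentration–response format with most substances from 19.5 nM. CYP2D6 + pro-luciferin substrate, 15 min with compound, then 1x NADPH regen, 30–45 min RT dark. Glo detection 30 min, luminescence. Quinidine control.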

The target of experiment [20] is Cytochrome P450 2C9 (Homo sapiens) (UniProt P11712). In words: qHTS for inhibitors of CYP2C9 against the NCATS DSHEA and TCM libraries (AID 1919973).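 Further: luminogenic pro-luciferin CYP2C9 substrate turned into luciferin with NADPH regeneration; series mostly up to about 34 µM; on the % scale 0 is the no-effect control and ±100 the full control effect.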 In a few lines: as §2
Cytochrome P450 2C9 (Homo sapiens), sequence (P11712 whole entry, looked up): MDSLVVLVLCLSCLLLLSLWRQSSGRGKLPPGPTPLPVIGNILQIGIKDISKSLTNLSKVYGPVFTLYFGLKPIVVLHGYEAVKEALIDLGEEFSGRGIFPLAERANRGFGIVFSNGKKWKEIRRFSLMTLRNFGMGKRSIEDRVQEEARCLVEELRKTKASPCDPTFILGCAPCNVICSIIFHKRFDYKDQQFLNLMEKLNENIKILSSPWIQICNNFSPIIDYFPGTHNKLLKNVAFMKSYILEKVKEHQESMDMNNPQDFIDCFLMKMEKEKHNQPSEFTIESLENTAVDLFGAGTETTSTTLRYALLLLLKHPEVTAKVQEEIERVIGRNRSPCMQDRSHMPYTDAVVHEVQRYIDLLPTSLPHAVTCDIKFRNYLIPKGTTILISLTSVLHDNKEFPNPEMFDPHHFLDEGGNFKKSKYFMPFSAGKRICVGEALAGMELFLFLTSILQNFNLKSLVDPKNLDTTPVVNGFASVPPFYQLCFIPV

A number with no mark means an inactive call. Inconclusive results are not listed. Calls of active or inactive are those of the source. Unless noted, the call rests on the fitted dose curve; in most records, active means well fitted curve in the direction sought with a large enough effect; inconclusive means small, poorly fitted or top-dose-only effect, or another doubt; inactive means no such curve, though single readings can be large; an effect the other way counts as inactive or inconclusive.

Nuclear receptor subfamily 1 group I member 3 (Homo sapiens), sequence (Q14994 whole entry, looked up): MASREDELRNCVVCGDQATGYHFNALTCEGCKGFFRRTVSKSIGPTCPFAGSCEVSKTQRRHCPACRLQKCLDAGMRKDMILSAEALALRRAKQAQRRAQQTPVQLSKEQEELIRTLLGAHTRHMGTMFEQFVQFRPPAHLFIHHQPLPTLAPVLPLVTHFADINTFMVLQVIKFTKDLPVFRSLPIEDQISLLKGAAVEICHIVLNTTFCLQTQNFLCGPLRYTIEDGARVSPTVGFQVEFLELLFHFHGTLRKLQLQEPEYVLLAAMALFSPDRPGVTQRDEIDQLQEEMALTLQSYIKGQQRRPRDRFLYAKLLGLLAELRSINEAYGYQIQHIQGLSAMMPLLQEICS
Alpha-galactosidase (Coffea arabica), sequence (Q42656 whole entry, looked up): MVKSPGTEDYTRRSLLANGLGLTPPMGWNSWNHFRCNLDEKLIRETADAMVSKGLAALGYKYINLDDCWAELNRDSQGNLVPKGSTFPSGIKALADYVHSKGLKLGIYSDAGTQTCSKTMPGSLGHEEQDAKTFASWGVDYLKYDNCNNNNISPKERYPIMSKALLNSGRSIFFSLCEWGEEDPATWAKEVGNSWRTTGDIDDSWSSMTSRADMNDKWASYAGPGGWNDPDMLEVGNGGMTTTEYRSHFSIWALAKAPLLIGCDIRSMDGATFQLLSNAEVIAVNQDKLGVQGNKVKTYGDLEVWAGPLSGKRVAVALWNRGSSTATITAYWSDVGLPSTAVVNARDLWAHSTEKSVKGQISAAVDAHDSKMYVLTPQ
N-terminal Xaa-Pro-Lys N-methyltransferase 1 (Homo sapiens), sequence (Q9BV86 whole entry, looked up): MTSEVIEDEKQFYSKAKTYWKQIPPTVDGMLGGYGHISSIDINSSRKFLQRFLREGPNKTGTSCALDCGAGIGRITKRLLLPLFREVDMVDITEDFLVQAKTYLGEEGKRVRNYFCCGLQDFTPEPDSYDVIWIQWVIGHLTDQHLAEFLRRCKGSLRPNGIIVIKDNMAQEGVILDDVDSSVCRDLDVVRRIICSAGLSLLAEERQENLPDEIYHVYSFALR
Calcium and integrin-binding protein 1 (Homo sapiens), sequence (Q99828 whole entry, looked up): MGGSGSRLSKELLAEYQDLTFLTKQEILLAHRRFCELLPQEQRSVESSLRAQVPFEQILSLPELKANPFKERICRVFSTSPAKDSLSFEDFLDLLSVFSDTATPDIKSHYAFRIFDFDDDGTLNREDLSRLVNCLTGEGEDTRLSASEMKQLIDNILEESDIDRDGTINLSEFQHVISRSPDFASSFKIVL
Cytochrome P450 2D6 (Homo sapiens), sequence (P10635 whole entry, looked up): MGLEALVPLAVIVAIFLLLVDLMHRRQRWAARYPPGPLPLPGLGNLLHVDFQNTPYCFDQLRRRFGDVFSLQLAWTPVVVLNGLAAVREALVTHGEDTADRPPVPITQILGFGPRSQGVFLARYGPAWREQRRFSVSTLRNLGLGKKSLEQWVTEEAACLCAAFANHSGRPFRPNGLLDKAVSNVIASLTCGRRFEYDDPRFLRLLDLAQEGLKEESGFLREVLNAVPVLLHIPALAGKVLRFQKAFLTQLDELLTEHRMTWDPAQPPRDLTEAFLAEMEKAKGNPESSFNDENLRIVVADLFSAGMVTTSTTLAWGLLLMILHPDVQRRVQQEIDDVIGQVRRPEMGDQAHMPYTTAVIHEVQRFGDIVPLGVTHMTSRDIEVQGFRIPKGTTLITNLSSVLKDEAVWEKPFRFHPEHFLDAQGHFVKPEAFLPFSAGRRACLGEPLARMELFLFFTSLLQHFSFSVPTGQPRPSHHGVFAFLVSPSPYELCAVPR

`C=CCN1CCC2(C)c3cc(O)ccc3C[C@H]1[C@H]2C`: the compound was classed as inactive in experiment [1].
Turning to `C=C1[C@@H](C)[C@H]2[C@H](Cc3ccccc3)NC(=O)[C@]23OC(=O)/C=C/C(=O)CCC[C@@H](C)C/C=C/[C@H]3[C@@H]1O`, the Potency in [2] is 10 µM (active).
For `CC1CCCC(=O)CCC/C=C/c2cc(O)cc(O)c2C(=O)O1` (stereo not given), the Potency entry in experiment [3] is “inactive”. Besides, the result in [4] was inactive. Besides, the Potency in [5] is 15.8 µM (active).
Take `O=C(CC1NCCC[C@H]1O)Cn1cnc2cc(Br)c(Cl)cc2c1=O` (stereo not given in full): the Potency result in experiment [6] is “inactive”.
`CNc1ccc2oc(C[C@H]3O[C@@]4(CC[C@H]3C)O[C@H](C(C)C(=O)c3ccc[nH]3)[C@H](C)C[C@H]4C)nc2c1C(=O)O` (stereo not given in full): the Potency in experiment [7] is 13.9 µM (active); in experiment [8] it was 31.2 µM (active).
For `C[C@H]1CCC/C=C/C2C[C@H](O)C[C@H]2[C@H](O)/C=C/C(=O)O1` (stereo not given in full), the Potency entry in experiment [9] was “inactive”. For the same compound, the max response in experiment [10] was 21.4%. In experiment [11], the Potency is 0.857 µM (active).
`CN(C)[C@@H]1C(=O)C(C(N)=O)=C(O)[C@@]2(O)C(=O)C3=C(O)c4c(O)ccc(Cl)c4[C@@](C)(O)C3C[C@@H]12` (stereo not given in full): the activation in [12] is 4.51%.
On to `C=C(CO)C(=O)O[C@H]1CC(=C)[C@@H]2C[C@H](O)C(=C)[C@@H]2[C@H]2OC(=O)C(=C)[C@@H]21`, for which the Potency in experiment [13] was 22.4 µM (active). Besides, the call in experiment [14], in experiment [15], in [16], in [17], in experiment [18] and in experiment [19] was inactive. Also, the call in experiment [20] was inactive.
